# Test results published in PubChem BioAssay (Tox21).
# Inconclusive results are not listed. Calls of active or inactive are those of the source. Calls come from the whole dose curve; as a rule, active = well fitted inhibition curve with a large enough effect in the repeat runs; inconclusive = weak or mixed curves; inactive = no such curve, though single readings can be large or run the other way.
# Molecular target: Cytochrome P450 2C19 (Homo sapiens) (UniProt P33261)
# Assay: Cytochrome P450 Family 2 Subfamily C Member 19 (CYP2C19) small molecule antagonists: luciferase reporter qHTS assay (AID 1671197); note: nearly all actives have a fitted effect of over 65% in size
# Conditions: P450-Glo CYP2C19 enzyme, luciferin luminescence, 1 h; series mostly up to 52.9 µM
# Method in brief: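 Inhibition of CYP2C19 was scored from loss of luminescence in a P450-Glo proluciferin substrate assay, NADPH-started and run 1 h at 37C, with ketoconazole as positive control.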
# Potency is the fitted concentration of half-maximal effect.
# Sequence of Cytochrome P450 2C19 (Homo sapiens) (P33261 whole entry, looked up): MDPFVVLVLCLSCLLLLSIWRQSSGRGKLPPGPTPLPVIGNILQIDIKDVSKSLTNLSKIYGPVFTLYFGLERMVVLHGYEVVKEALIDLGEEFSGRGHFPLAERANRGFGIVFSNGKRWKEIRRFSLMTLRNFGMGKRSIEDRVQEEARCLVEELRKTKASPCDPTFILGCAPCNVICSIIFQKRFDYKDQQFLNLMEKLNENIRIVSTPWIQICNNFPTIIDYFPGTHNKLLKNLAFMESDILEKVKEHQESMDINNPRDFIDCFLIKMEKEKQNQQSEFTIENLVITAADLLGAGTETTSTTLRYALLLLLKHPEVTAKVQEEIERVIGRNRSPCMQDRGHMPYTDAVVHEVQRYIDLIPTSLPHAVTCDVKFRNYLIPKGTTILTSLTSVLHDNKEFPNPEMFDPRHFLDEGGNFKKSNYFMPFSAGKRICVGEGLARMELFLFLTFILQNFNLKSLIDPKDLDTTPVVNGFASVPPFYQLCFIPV
row,Compound,Potency
1,CCc1oc2ccccc2c1C(=O)c1cc(Br)c(O)c(Br)c1,inactive
2,C[C@H]1[C@H]2CC[C@H]3[C@@H]4CC=C5C[C@@H](N(C)C)CC[C@]5(C)[C@H]4CC[C@]23CN1C,inactive
3,Clc1ccc2cc3ccccc3cc2c1,79.6 µM (active)
4,CS(=O)(=O)CCNCc1ccc(-c2ccc3ncnc(Nc4ccc(OCc5cccc(F)c5)c(Cl)c4)c3c2)o1,8.71 µM (active)
5,CCCCCCCC(=O)[O-].CCCCCCCC(=O)[O-].[Zn+2],inactive
6,C=C(C)C(=O)OCC(O)COc1ccc(C(C)(C)c2ccc(OCC(O)COC(=O)C(=C)C)cc2)cc1 (configuration not stated),7.1 µM (active)
7,CCCCN1CCCC[C@H]1C(=O)Nc1c(C)cccc1C,inactive
8,N=C1N=C(N)c2cc3ccccc3cc21,79.6 µM (active)
9,Cc1cc(N)c(S(=O)(=O)O)cc1Cl,inactive
10,CCC1=C[C@@H]2CN(C1)Cc1c([nH]c3ccccc13)[C@@](C(=O)OC)(c1cc3c(cc1OC)N(C)[C@H]1[C@@](O)(C(=O)OC)[C@H](OC(C)=O)[C@]4(CC)C=CCN5CC[C@]31[C@@H]54)C2,inactive
11,Oc1cccc2cc3cccc(O)c3c(O)c12,35.7 µM (active)
12,CCC(N)(CO)CO,inactive
13,C[n+]1cc2c3c(ccc2c2ccc4cc5c(cc4c21)OCO5)OCO3,1.07 µM (active)
14,CCCCCOc1ccccc1/C(=C\SC)n1ccnc1,1.1 µM (active)
15,CC1=C(/C=C/C(C)=C/C=C/C(C)=C/C=O)C(C)(C)CCC1,39.7 µM (active)
16,CCCCCCCCCCCC(=O)NCCCN(C)C,20 µM (active)
17,CCCCCCCCCCCCCC[P+](CCCC)(CCCC)CCCC (tested in a mixture with another compound),17.9 µM (active)
18,CCCC(=O)OC[C@@H](OC(=O)CCC)[C@@H](OC(=O)CCC)[C@H](Cn1c2nc(=O)[nH]c(=O)c-2nc2cc(C)c(C)cc21)OC(=O)CCC,8.71 µM (active)

row,Compound,Potency
1,Cc1cccc(CN2CCN(C(c3ccccc3)c3ccc(Cl)cc3)CC2)c1 (configuration not stated),8.71 µM (active)
2,CC[C@@]1(O)C(=O)OCc2c1cc1n(c2=O)Cc2c-1nc1ccccc1c2/C=N/OC(C)(C)C,inactive
3,CCCCCCCCNC(C)C(O)c1ccc(SC(C)C)cc1 (configuration not stated),19.5 µM (active)
4,NC(=O)CC[C@@H]1NC(=O)[C@H](Cc2ccccc2)NC(=O)[C@H](Cc2ccc(O)cc2)NC(=O)CCSSC[C@@H](C(=O)N2CCC[C@H]2C(=O)N[C@@H](CCCN=C(N)N)C(=O)NCC(N)=O)NC(=O)[C@H](CC(N)=O)NC1=O,inactive
5,Oc1cccc(-c2c3nc(c(-c4cccc(O)c4)c4ccc([nH]4)c(-c4cccc(O)c4)c4nc(c(-c5cccc(O)c5)c5ccc2[nH]5)CC4)C=C3)c1,38.9 µM (active)
6,NNC(=O)c1cccc(C(=O)NN)c1,inactive
7,Cn1cc(C(=O)[C@@H]2CCc3nc[nH]c3C2)c2ccccc21,8.71 µM (active)
8,C/C(=C(/OCCOc1ccc(Cl)cc1)c1ccc(Cl)cc1Cl)n1ccnc1,0.776 µM (active)
9,CCOC(=O)O[C@H](C)OC(=O)c1ccc2c(c1)cc(C(=O)NC1CCN(C(C)C)CC1)n2Cc1cc(-c2ccc(Cl)s2)on1,46.9 µM (active)
10,Cc1cc(O)c(Cl)c(C)c1Cl,56.4 µM (active)
11,O=C(NO)C1(NS(=O)(=O)c2ccc(Oc3ccc(F)cc3)cc2)CCOCC1,71 µM (active)
12,Clc1ccc(C(Cn2ccnc2)OCc2ccc(Sc3ccccc3)cc2)c(Cl)c1 (configuration not stated),2.75 µM (active)
13,CNCc1cc(F)ccc1Oc1ccc(Cl)c(Cl)c1,2.52 µM (active)
14,Nc1nc2ccccc2n1Cc1ccc(F)cc1,15.5 µM (active)
15,CSc1ccc2c(c1)C(N1CCN(C)CC1)Cc1ccccc1S2 (configuration not stated),34.7 µM (active)
16,CCCCCCCCCCC=O,inactive
17,CCCCCCCCCCCCCCCCCC[N+](C)(C)C,89.6 µM (active)
18,CCOC(=O)/C=C(C)/C=C/C=C(C)/C=C/c1c(C)cc(OC)c(C)c1C,11 µM (active)

# Molecular target: Cytochrome P450 2C9 (Homo sapiens) (UniProt P11712)
# Sequence (P11712 whole entry, looked up): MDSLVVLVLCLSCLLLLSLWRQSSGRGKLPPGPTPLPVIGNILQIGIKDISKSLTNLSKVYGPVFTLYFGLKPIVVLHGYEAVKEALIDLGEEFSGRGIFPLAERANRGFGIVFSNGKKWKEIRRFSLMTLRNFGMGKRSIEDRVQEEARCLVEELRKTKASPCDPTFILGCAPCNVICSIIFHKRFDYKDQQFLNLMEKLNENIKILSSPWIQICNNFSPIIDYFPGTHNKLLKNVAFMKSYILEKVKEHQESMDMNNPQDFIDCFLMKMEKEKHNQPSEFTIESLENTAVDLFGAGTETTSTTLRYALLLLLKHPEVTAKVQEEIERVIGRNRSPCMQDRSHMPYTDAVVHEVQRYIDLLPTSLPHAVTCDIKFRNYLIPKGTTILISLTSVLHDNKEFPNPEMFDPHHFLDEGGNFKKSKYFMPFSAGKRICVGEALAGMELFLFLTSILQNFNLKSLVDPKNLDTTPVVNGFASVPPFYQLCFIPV
# Assay: Cytochrome P450 Family 2 Subfamily C Member 9 (CYP2C9) small molecule antagonists: luciferase reporter qHTS assay (AID 1671198); note: nearly all actives have a fitted effect of over 50% in size
# Conditions: P450-Glo CYP2C9 enzyme assay, luciferin luminescence; series mostly up to 53 µM
# Method in brief: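 P450-Glo proluciferin substrate with CYP2C9 enzyme; 10 min RT preincubation, then NADPH regeneration 1 h at 37C; luciferin detection reagent 20 min RT, luminescence in relative luminescence units.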
row,Compound,Potency
1,CCCCCCCC(=O)[O-].CCCCCCCC(=O)[O-].[Zn+2],inactive
2,C=C(C)C(=O)OCC(O)COc1ccc(C(C)(C)c2ccc(OCC(O)COC(=O)C(=C)C)cc2)cc1 (configuration not stated),3.99 µM (active)
3,Oc1cccc2cc3cccc(O)c3c(O)c12,inactive
4,CCC(N)(CO)CO,inactive
5,CC1=C(/C=C/C(C)=C/C=C/C(C)=C/C=O)C(C)(C)CCC1,44.6 µM (active)
6,CCCCCCCCCCCCCC[P+](CCCC)(CCCC)CCCC (tested in a mixture with another compound),11.3 µM (active)
7,CCCCCCCCNC(C)C(O)c1ccc(SC(C)C)cc1 (configuration not stated),30.9 µM (active)
8,NC(=O)CC[C@@H]1NC(=O)[C@H](Cc2ccccc2)NC(=O)[C@H](Cc2ccc(O)cc2)NC(=O)CCSSC[C@@H](C(=O)N2CCC[C@H]2C(=O)N[C@@H](CCCN=C(N)N)C(=O)NCC(N)=O)NC(=O)[C@H](CC(N)=O)NC1=O,inactive
9,CCOC(=O)O[C@H](C)OC(=O)c1ccc2c(c1)cc(C(=O)NC1CCN(C(C)C)CC1)n2Cc1cc(-c2ccc(Cl)s2)on1,33.2 µM (active)
10,CCCCCCCCCCC=O,inactive
11,CCCCCCCCCCCCCCCCCC[N+](C)(C)C,63.5 µM (active)
